# Experimental data as given in PMC7862700, “An all-to-all approach to the identification of sequence-specific readers for epigenetic DNA modifications on cytosine”.
# How the values were obtained:
# Experiment in all cases: DAPPL (digital affinity profiling via proximity ligation, sequencing); 10 mM Tris-HCl pH 7.5, 50 mM NaCl, 1 mM DTT, 4% glycerol, room temperature, 30 min; GST-TFs on glutathione beads, 16-mer random dsDNA library, 0.1% formaldehyde crosslink after washing; high values mean tight binding
# Settings in all cases: protein: recombinant; tags: N-terminal GST; dsDNA, one strand shown
# FLI1 = biological target: T1, FLI1 (Homo sapiens, UniProt Q01543 1-452)
# T1 sequence: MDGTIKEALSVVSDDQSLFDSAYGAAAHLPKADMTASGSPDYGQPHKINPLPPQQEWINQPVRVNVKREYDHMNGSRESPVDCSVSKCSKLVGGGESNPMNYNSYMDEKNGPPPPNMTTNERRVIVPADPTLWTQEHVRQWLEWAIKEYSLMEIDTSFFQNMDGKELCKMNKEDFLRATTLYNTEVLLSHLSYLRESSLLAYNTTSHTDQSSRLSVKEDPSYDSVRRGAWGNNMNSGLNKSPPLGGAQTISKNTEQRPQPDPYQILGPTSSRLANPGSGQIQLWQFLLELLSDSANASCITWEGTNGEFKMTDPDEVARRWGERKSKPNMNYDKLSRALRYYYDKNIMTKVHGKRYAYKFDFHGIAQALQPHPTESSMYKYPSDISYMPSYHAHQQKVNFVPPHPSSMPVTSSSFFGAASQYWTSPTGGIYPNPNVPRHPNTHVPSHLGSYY
# Method in brief: (§1)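 Human transcription factors carrying a GST fusion were produced in yeast, bound to glutathione beads, tagged with DNA barcodes and pooled together with a tag-only sample. Each pool was held with 200 nmole of a random double-stranded 16-mer DNA library in Tris/NaCl/DTT/glycerol buffer for 30 min at room temperature, then washed, crosslinked in 0.1% formaldehyde, proximity-ligated with BsaI/T4 ligase (1 h, 37 °C), PCR-amplified and sequenced on an Illumina NextSeq500. Binding signal is the read frequency of each hexamer for a given factor divided by its frequency in the tag-only sample.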
# GABPA = biological target: T2, GABPA (Homo sapiens, UniProt Q06546 1-454)
# T2 sequence: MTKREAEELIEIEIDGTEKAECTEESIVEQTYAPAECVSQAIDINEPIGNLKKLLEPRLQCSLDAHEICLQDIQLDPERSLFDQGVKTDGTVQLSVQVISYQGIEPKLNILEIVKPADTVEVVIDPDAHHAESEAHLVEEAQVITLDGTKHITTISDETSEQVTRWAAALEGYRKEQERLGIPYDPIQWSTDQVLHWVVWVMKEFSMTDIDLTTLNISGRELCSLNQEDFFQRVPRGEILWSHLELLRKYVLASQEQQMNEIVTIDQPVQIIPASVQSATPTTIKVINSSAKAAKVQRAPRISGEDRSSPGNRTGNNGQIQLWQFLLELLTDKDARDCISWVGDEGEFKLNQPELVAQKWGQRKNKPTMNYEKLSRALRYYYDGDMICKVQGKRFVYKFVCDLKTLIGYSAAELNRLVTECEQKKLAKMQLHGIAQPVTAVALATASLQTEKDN
# Method in brief: as §1
# ERG = biological target: T3, ERG (Homo sapiens, UniProt P11308 1-479)
# T3 sequence: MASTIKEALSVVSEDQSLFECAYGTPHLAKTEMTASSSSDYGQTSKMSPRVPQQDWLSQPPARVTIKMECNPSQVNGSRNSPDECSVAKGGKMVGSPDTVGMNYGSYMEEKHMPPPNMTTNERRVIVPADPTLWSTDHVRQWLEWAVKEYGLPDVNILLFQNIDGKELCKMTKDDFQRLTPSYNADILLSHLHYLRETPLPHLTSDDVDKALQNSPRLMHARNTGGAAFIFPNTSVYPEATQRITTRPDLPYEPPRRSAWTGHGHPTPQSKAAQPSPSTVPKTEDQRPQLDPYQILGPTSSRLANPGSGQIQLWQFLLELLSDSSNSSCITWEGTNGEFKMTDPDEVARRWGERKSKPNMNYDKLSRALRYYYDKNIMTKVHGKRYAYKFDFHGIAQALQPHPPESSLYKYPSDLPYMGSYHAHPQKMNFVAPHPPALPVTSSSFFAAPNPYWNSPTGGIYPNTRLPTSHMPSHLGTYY
# Method in brief: as §1
# ELF1 = ELF1 (Homo sapiens, UniProt P32519 1-619)
# Chain of ELF1 (P32519 whole entry): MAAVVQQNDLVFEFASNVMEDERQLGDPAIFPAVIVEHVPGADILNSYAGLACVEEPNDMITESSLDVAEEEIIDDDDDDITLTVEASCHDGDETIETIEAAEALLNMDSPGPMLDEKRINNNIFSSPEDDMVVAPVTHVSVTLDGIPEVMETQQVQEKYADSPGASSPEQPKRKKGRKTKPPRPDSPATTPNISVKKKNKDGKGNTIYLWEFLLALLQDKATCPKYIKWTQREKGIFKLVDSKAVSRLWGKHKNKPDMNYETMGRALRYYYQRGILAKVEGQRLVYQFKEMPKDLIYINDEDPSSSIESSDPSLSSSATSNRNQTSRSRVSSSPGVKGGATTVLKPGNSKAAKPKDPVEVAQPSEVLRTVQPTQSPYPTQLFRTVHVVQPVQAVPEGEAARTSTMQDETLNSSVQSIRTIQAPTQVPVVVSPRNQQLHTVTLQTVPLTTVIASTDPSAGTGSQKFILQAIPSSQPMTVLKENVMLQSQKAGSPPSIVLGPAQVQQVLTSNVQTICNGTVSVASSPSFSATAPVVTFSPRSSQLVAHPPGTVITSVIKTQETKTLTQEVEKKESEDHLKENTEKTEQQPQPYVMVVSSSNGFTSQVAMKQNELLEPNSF
# Method in brief: as §1
# SPIB = SPIB (Homo sapiens, UniProt Q01892 1-262)
# Chain of SPIB (Q01892 whole entry): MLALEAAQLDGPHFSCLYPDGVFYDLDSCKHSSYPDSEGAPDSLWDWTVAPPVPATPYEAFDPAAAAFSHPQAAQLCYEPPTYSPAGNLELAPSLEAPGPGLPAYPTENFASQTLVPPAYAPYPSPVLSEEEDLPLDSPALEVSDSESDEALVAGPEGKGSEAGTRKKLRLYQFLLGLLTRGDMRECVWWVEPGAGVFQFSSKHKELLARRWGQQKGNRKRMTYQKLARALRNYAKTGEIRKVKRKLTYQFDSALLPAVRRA
# Method in brief: as §1
# ETV5 = ETV5 (Homo sapiens, UniProt P41161 1-510)
# Chain of ETV5 (P41161 whole entry): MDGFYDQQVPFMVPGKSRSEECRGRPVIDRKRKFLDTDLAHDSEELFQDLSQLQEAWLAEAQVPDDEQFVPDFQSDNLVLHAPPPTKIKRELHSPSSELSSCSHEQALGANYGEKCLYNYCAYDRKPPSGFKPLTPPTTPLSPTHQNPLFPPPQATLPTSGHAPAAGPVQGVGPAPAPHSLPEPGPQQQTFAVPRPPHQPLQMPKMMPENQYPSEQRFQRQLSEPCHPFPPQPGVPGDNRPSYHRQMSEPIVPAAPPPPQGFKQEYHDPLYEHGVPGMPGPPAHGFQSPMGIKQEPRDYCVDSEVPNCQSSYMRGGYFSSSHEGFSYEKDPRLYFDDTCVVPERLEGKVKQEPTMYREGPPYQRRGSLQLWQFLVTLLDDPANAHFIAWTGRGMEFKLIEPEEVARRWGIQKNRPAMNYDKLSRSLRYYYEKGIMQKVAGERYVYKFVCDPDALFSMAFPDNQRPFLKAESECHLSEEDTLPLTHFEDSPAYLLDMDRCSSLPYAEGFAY
# Method in brief: as §1
# SPIC = biological target: T4, SPIC (Homo sapiens, UniProt Q8N5J4 1-248)
# T4 sequence: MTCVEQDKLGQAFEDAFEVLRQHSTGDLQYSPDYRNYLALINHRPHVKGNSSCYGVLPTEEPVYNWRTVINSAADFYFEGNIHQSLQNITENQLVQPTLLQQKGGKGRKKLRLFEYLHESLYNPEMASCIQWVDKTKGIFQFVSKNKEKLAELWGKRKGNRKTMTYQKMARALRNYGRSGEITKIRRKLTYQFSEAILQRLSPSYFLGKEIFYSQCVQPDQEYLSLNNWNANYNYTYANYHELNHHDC
# Method in brief: as §1
# ELF4 = ELF4 (Homo sapiens, UniProt Q99607 1-663)
# Chain of ELF4 (Q99607 whole entry): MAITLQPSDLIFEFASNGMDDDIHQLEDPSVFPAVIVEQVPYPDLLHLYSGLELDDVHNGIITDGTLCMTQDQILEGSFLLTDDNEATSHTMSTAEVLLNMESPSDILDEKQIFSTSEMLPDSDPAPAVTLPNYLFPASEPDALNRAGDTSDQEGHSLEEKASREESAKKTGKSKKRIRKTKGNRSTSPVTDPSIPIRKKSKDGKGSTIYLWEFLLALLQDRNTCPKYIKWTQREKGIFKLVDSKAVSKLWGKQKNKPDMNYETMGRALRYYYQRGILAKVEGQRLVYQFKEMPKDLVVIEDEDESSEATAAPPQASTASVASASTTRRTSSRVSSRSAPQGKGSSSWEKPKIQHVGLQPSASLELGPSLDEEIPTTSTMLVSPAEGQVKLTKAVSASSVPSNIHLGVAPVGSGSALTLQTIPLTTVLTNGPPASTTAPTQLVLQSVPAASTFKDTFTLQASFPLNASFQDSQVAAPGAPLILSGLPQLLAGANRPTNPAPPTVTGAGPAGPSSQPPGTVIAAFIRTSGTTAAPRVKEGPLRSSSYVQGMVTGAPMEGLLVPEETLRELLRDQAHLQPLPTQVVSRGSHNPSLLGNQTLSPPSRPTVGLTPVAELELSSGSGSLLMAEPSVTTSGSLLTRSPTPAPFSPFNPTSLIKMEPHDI
# Method in brief: as §1
# ETV1 = ETV1 (Homo sapiens, UniProt P50549 1-477)
# Chain of ETV1 (P50549 whole entry): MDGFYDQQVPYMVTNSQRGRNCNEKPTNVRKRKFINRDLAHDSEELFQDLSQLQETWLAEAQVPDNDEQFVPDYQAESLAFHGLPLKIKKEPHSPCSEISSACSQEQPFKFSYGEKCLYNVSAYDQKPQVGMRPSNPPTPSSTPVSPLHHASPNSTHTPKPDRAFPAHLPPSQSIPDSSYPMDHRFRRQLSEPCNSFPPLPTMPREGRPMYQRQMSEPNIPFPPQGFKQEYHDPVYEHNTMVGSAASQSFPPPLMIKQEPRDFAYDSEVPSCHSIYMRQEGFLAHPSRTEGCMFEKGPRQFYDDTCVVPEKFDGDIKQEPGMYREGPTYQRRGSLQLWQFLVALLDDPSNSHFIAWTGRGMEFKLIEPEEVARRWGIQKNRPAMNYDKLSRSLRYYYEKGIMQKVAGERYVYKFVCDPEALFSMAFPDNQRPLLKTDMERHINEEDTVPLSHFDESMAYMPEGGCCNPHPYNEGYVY
# Method in brief: as §1
# ETV3L = biological target: T5, ETV3L (Homo sapiens, UniProt Q6ZN32 1-361)
# T5 sequence: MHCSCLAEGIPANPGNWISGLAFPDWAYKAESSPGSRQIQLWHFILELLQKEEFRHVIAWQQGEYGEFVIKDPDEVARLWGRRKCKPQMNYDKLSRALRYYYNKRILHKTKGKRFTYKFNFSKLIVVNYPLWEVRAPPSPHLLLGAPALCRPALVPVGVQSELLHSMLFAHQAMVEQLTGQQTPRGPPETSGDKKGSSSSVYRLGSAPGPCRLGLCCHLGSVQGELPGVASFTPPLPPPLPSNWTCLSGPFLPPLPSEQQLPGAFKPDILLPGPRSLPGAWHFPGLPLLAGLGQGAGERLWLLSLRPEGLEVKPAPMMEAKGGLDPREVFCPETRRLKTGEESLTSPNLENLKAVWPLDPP
# Method in brief: as §1
# ETV6 = ETV6 (Homo sapiens, UniProt P41212 1-452)
# Chain of ETV6 (P41212 whole entry): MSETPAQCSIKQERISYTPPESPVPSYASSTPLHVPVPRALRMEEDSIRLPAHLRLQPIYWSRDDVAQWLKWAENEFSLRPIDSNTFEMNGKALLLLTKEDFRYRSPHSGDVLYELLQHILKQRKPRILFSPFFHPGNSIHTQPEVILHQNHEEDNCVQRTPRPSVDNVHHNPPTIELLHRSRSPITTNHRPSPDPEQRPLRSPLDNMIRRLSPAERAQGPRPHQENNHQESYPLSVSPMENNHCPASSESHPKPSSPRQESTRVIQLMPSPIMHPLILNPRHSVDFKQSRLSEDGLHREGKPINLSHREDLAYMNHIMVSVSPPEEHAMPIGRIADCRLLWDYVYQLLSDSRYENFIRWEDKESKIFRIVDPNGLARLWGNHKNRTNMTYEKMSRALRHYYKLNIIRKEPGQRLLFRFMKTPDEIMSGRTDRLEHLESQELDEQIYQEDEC
# Method in brief: as §1
# EHF = biological target: T6, EHF (Homo sapiens, UniProt Q9NZC4 1-300)
# T6 sequence: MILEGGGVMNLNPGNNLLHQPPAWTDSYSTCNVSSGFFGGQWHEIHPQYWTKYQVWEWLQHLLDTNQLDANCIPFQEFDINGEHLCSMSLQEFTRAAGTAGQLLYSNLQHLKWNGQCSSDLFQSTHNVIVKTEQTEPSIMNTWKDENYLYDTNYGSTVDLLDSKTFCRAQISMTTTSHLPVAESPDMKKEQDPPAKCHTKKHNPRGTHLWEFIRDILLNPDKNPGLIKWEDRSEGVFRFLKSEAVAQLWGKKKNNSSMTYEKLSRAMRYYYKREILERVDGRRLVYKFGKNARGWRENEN
# Method in brief: as §1
# FEV = biological target: T7, FEV (Homo sapiens, UniProt Q99581 1-238)
# T7 sequence: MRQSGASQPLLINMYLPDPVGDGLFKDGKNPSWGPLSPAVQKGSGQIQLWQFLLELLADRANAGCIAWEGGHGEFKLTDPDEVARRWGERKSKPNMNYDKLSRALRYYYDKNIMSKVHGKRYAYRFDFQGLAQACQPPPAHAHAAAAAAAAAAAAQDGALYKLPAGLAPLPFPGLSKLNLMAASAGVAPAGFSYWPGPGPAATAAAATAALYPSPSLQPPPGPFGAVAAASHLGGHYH
# Method in brief: as §1
# ERF = biological target: T8, ERF (Homo sapiens, UniProt P50548 1-548)
# T8 sequence: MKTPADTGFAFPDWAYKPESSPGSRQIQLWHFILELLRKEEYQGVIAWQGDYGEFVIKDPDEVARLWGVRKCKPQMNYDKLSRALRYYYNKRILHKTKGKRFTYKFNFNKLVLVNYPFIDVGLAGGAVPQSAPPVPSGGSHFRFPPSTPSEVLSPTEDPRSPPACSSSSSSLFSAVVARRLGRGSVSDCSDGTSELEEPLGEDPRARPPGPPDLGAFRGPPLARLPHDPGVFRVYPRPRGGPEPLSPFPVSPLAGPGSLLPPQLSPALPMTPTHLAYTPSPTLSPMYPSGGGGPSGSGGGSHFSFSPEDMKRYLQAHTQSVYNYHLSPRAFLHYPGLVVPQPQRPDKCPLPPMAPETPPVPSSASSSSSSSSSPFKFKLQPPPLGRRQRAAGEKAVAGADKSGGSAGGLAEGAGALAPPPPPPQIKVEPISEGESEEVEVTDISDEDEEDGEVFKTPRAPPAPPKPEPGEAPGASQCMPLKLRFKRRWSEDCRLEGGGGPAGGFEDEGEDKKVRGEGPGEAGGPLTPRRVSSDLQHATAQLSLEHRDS
# Method in brief: as §1
# ETS2 = biological target: T9, ETS2 (Homo sapiens, UniProt P15036 1-469)
# T9 sequence: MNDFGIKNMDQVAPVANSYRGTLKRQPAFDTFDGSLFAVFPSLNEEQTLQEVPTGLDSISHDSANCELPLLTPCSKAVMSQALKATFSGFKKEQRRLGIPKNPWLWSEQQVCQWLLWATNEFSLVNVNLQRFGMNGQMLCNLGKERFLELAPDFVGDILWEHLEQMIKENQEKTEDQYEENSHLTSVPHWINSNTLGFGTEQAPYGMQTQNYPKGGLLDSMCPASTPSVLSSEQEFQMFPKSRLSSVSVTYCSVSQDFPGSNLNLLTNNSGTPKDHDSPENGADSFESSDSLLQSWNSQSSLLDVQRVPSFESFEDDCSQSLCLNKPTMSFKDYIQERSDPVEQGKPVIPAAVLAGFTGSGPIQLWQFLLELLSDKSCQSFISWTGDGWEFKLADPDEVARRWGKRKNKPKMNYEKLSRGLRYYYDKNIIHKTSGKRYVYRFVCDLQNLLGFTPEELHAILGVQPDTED
# Method in brief: as §1
# ETV3 = biological target: T10, ETV3 (Homo sapiens, UniProt P41162-2 1-143)
# T10 sequence: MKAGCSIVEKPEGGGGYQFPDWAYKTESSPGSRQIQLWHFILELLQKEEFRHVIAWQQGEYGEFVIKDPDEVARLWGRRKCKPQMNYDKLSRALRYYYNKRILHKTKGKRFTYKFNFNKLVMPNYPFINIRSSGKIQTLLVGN
# Method in brief: as §1
Sequence,binding signal (FLI1),binding signal (GABPA),binding signal (ERG),binding signal (ELF1),binding signal (SPIB),binding signal (ETV5),binding signal (SPIC),binding signal (ELF4),binding signal (ETV1),binding signal (ETV3L),binding signal (ETV6),binding signal (EHF),binding signal (FEV),binding signal (ERF),binding signal (ETS2),binding signal (ETV3)
GGCTCG,"1.06 fold enrichment (6-mer frequency, TF over GST control)","1.02 fold enrichment (6-mer frequency, TF over GST control)","1.02 fold enrichment (6-mer frequency, TF over GST control)","1.05 fold enrichment (6-mer frequency, TF over GST control)","1.12 fold enrichment (6-mer frequency, TF over GST control)","1.01 fold enrichment (6-mer frequency, TF over GST control)","1.12 fold enrichment (6-mer frequency, TF over GST control)","1.06 fold enrichment (6-mer frequency, TF over GST control)","1.01 fold enrichment (6-mer frequency, TF over GST control)","1.09 fold enrichment (6-mer frequency, TF over GST control)","1.06 fold enrichment (6-mer frequency, TF over GST control)",,,,,
CGCTGG,"1.05 fold enrichment (6-mer frequency, TF over GST control)",,"1.03 fold enrichment (6-mer frequency, TF over GST control)","1.08 fold enrichment (6-mer frequency, TF over GST control)","1.01 fold enrichment (6-mer frequency, TF over GST control)","1 fold enrichment (6-mer frequency, TF over GST control)","1.01 fold enrichment (6-mer frequency, TF over GST control)","1.02 fold enrichment (6-mer frequency, TF over GST control)",,"1.03 fold enrichment (6-mer frequency, TF over GST control)",,"1 fold enrichment (6-mer frequency, TF over GST control)","1.02 fold enrichment (6-mer frequency, TF over GST control)","1.05 fold enrichment (6-mer frequency, TF over GST control)","1.1 fold enrichment (6-mer frequency, TF over GST control)","1.12 fold enrichment (6-mer frequency, TF over GST control)"
